Assay [1] is described as follows: NCI Yeast Anticancer Drug Screen. Data for the rad50 strain (AID 155).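 Note: 0% = growth of vehicle-only cultures of the same strain.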 The note with it: S. cerevisiae rad50 strain growth inhibition, hits give high values. The method in brief: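 Compounds were tested on a yeast strain with an engineered DNA damage repair alteration; the reported value is growth inhibition normalised to vehicle treatment.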
Assay [2] is described as follows: NCI Yeast Anticancer Drug Screen. Data for the mec2-1 strain (AID 157). The note with it: S. cerevisiae mec2-1 strain, hits give high values. In a few lines:
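Test agents were screened against the mec2-1 yeast strain, with defined DNA repair or cell cycle alteration. Growth was scored as inhibition against vehicle-only controls.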

The nature of assay [3]: NCI Yeast Anticancer Drug Screen. Data for the sgs1 mgt1 strain (AID 161).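 Note: 0% = growth of cultures given vehicle only.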 Conditions: S. cerevisiae sgs1 mgt1 strain, hits give high values. The method in brief:
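Read-out: growth inhibition vs vehicle controls. Cells: mutant yeast strain deficient in DNA damage repair.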

Assay [4] in a line: NCI Yeast Anticancer Drug Screen. Data for the cln2 rad14 strain (AID 165).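 Note: 0% = growth equal to vehicle treated cultures.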 The note with it: S. cerevisiae cln2 rad14 strain, hits give high values. In a few lines: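 Growth of compound-exposed yeast (cln2 rad14 genotype) measured and expressed as inhibition relative to vehicle.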
The nature of assay [5]: NCI Yeast Anticancer Drug Screen. Data for the bub3 strain (AID 167). Conditions: S. cerevisiae bub3 mutant strain, hits give high values. The method in brief:
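Growth of a checkpoint-deficient yeast mutant is measured after compound exposure. Values represent inhibition relative to vehicle.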

A short description of assay [6]: NCI Yeast Anticancer Drug Screen. Data for the mlh1 rad18 strain (AID 175). Conditions: S. cerevisiae mlh1 rad18 strain growth inhibition, hits give high values. In a few lines: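 In this whole-cell yeast screen, a strain with altered DNA damage repair is challenged with compound, and its growth is measured against matched vehicle-treated controls.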
Where [7] appears, read: at 5.0 µM (retest, dose inferred, filed as 0.5).
Setting [8] is: at 50.0 µM (retest, dose inferred, filed as 5.0).

The source of these data is PubChem BioAssay (NCI).

This is part of a sample that, as a whole, favours compounds with a hit. Of some 79,000 tested, about 15% had one in any assay. Values without a mark were called inactive. Activity calls are given as the source filed them. Cut-off read from the data, not from the text of the source: active = growth inhibition above about 70%; inactive = the rest.

Consider `CCS(=O)(=O)/C=C/c1ccc2ccccc2n1`, for which the growth inhibition in assay [1] (setting [7]) is -143%; in assay [1] (setting [8]) it was 47%; in assay [1] (at 50.0 µM), 47.3%; in assay [2] (setting [7]), -43%; in assay [2] (setting [8]), 6%; in assay [2] (at 50.0 µM) it was 28.9%. Moreover, the growth inhibition is -55% in assay [3] (setting [7]); 23% in assay [3] (setting [8]); 35.2% in assay [3] (at 50.0 µM); -41% in assay [4] (setting [7]); -14% in assay [4] (setting [8]); 3.55% in assay [4] (at 50.0 µM). The growth inhibition is -67% in assay [5] (setting [7]); 16% in assay [5] (setting [8]); 18.4% in assay [5] (at 50.0 µM); -134% in assay [6] (setting [7]); 39% in assay [6] (setting [8]); 63.4% in assay [6] (at 50.0 µM).

As for `CCOC(=O)NC(c1ccc(C(NC(=O)OCC)P(=O)(O)NC23CC4CC(CC(C4)C2)C3)cc1)P(=O)(O)NC12CC3CC(CC(C3)C1)C2` (stereo not given), the growth inhibition in assay [1] (setting [7]) was -8%; in assay [1] (setting [8]), -6%; in assay [1] (at 50.0 µM), 60.4%; in assay [2] (setting [7]), 5%; in assay [2] (setting [8]) it was -10%; in assay [2] (at 50.0 µM), 84.2% (active). Further, the growth inhibition is -8% in assay [3] (setting [7]); -24% in assay [3] (setting [8]); 81% (active) in assay [3] (at 50.0 µM); -30% in assay [4] (setting [7]); -2% in assay [4] (setting [8]); 71.8% (active) in assay [4] (at 50.0 µM). The growth inhibition is 13% in assay [5] (setting [7]); -7% in assay [5] (setting [8]); 91% (active) in assay [5] (at 50.0 µM); -31% in assay [6] (setting [7]); -21% in assay [6] (setting [8]); 76.4% (active) in assay [6] (at 50.0 µM).

Consider `O=C1c2c(O)ccc(O)c2C(=O)c2c(O)ccc(O)c21`, for which the growth inhibition in assay [1] (setting [7]) is -23%; in assay [1] (setting [8]) it was 22%; in assay [1] (at 50.0 µM), 21.4%; in assay [2] (setting [7]), 1%; in assay [2] (setting [8]), -12%; in assay [2] (at 50.0 µM) it was 18.2%. In addition, the growth inhibition is -12% in assay [3] (setting [7]); 10% in assay [3] (setting [8]); 12.3% in assay [3] (at 50.0 µM); -10% in assay [4] (setting [7]); -2% in assay [4] (setting [8]); 41% in assay [4] (at 50.0 µM). Further, the growth inhibition in assay [5] (setting [7]) was -14%; in assay [5] (setting [8]), 8%; in assay [5] (at 50.0 µM) it was 16.5%; in assay [6] (setting [7]), 8%; in assay [6] (setting [8]), -2%; in assay [6] (at 50.0 µM), 4.25%.

As to `CCCCNC(=S)NC1C2CC3CC(C2)CC1C3` (stereo not given), the growth inhibition in assay [1] (setting [7]) is -8%; in assay [1] (setting [8]), 78% (active); in assay [1] (at 50.0 µM) it was 97.4% (active); in assay [2] (setting [7]), -4%; in assay [2] (setting [8]) it was 64%; in assay [2] (at 50.0 µM) it was 98.5% (active). The growth inhibition in assay [3] (setting [7]) was -4%; in assay [3] (setting [8]), 90% (active); in assay [3] (at 50.0 µM), 97.9% (active); in assay [4] (setting [7]), 0%; in assay [4] (setting [8]) it was 39%; in assay [4] (at 50.0 µM), 92.2% (active). Besides, the growth inhibition in assay [5] (setting [7]) was -8%; in assay [5] (setting [8]) it was 24%; in assay [5] (at 50.0 µM), 90.4% (active); in assay [6] (setting [7]), -13%; in assay [6] (setting [8]), 93% (active); in assay [6] (at 50.0 µM), 97.2% (active).

`NNC(=S)NN/C=C(\C=Nc1ccccc1)[N+](=O)[O-]`: the growth inhibition in assay [1] (setting [7]) is 19%; in assay [1] (setting [8]), 80% (active); in assay [1] (at 50.0 µM), 69.8%; in assay [2] (setting [7]) it was -29%; in assay [2] (setting [8]) it was 70% (active); in assay [2] (at 50.0 µM) it was 68%. For the same compound, the growth inhibition in assay [3] (setting [7]) was 7%; in assay [3] (setting [8]), 62%; in assay [3] (at 50.0 µM), 65.5%; in assay [4] (setting [7]), -17%; in assay [4] (setting [8]) it was 57%; in assay [4] (at 50.0 µM), 57.5%. Besides, the growth inhibition in assay [5] (setting [7]) was -6%; in assay [5] (setting [8]), 64%; in assay [5] (at 50.0 µM), 75.1% (active); in assay [6] (setting [7]), -20%; in assay [6] (setting [8]), 86% (active); in assay [6] (at 50.0 µM), 68.8%.

As for `COc1ccc2c(c1)CC[C@@H]1[C@@H]2CC[C@]2(C)/C(=N/OCCN3CCCCC3)CC[C@@H]12`, the growth inhibition in assay [1] (setting [7]) was 60%; in assay [1] (setting [8]), 97% (active); in assay [1] (at 50.0 µM), 76.3% (active); in assay [2] (setting [7]) it was 56%; in assay [2] (setting [8]), 98% (active); in assay [2] (at 50.0 µM), 71.2% (active). The growth inhibition in assay [3] (setting [7]) was 33%; in assay [3] (setting [8]) it was 97% (active); in assay [3] (at 50.0 µM), 86.8% (active); in assay [4] (setting [7]), 20%; in assay [4] (setting [8]) it was 96% (active); in assay [4] (at 50.0 µM), 78.7% (active). Moreover, the growth inhibition in assay [5] (setting [7]) is 33%; in assay [5] (setting [8]) it was 98% (active); in assay [5] (at 50.0 µM), 79.8% (active); in assay [6] (setting [7]) it was 80% (active); in assay [6] (setting [8]), 98% (active); in assay [6] (at 50.0 µM) it was 83% (active).

For `CCC[CH2][Sn]([CH2]CCC)([O]C(=O)c1cccc(F)c1)[O]C(=O)c1cccc(F)c1`, the growth inhibition in assay [1] (setting [7]) is 26%; in assay [1] (setting [8]) it was 26%; in assay [1] (at 50.0 µM), 51.5%; in assay [2] (setting [7]), -2%; in assay [2] (setting [8]) it was -2%; in assay [2] (at 50.0 µM) it was 33.5%. Besides, the growth inhibition is -1% in assay [3] (setting [7]); -1% in assay [3] (setting [8]); 73.2% (active) in assay [3] (at 50.0 µM); 10% in assay [4] (setting [7]); 10% in assay [4] (setting [8]); 14.9% in assay [4] (at 50.0 µM). For the same compound, the growth inhibition in assay [5] (setting [7]) is -2%; in assay [5] (setting [8]) it was -2%; in assay [5] (at 50.0 µM) it was 49.9%; in assay [6] (setting [7]) it was -1%; in assay [6] (setting [8]), -1%; in assay [6] (at 50.0 µM) it was 53%.

In the case of `Nc1ccc(-c2nc3ccccc3s2)cc1Br`, the growth inhibition in assay [1] (setting [7]) is 33%; in assay [1] (setting [8]) it was 74% (active); in assay [1] (at 50.0 µM), 8%; in assay [2] (setting [7]), 24%; in assay [2] (setting [8]) it was 77% (active); in assay [2] (at 50.0 µM), 18.8%. The growth inhibition in assay [3] (setting [7]) is 31%; in assay [3] (setting [8]) it was 97% (active); in assay [3] (at 50.0 µM) it was 21.1%; in assay [4] (setting [7]), 27%; in assay [4] (setting [8]), 63%; in assay [4] (at 50.0 µM), 10.8%. For the same compound, the growth inhibition in assay [5] (setting [7]) was 28%; in assay [5] (setting [8]), 96% (active); in assay [5] (at 50.0 µM) it was 52%; in assay [6] (setting [7]), 34%; in assay [6] (setting [8]), 88% (active); in assay [6] (at 50.0 µM), 55.9%.

As for `O=[N+]([O-])c1ccc(-[n+]2ccc3ccccc3c2)c([N+](=O)[O-])c1`, the growth inhibition in assay [1] (setting [7]) is 14%; in assay [1] (setting [8]), 78% (active); in assay [1] (at 50.0 µM) it was 72.4% (active); in assay [2] (setting [7]) it was 8%; in assay [2] (setting [8]) it was 80% (active); in assay [2] (at 50.0 µM), 52.3%. Also, the growth inhibition is 11% in assay [3] (setting [7]); 79% (active) in assay [3] (setting [8]); 82.4% (active) in assay [3] (at 50.0 µM); 10% in assay [4] (setting [7]); 61% in assay [4] (setting [8]); 37.4% in assay [4] (at 50.0 µM). Further, the growth inhibition was 6% in assay [5] (setting [7]); 59% in assay [5] (setting [8]); 78% (active) in assay [5] (at 50.0 µM); 40% in assay [6] (setting [7]); 90% (active) in assay [6] (setting [8]); 81.6% (active) in assay [6] (at 50.0 µM).

`Nc1ccc(SSc2ccc(N)cc2)cc1`: the growth inhibition in assay [1] (setting [7]) is -2%; in assay [1] (setting [8]), 97% (active); in assay [1] (at 50.0 µM), 93% (active); in assay [2] (setting [7]), -3%; in assay [2] (setting [8]), 98% (active); in assay [2] (at 50.0 µM) it was 61.5%. Also, the growth inhibition in assay [3] (setting [7]) is 2%; in assay [3] (setting [8]), 97% (active); in assay [3] (at 50.0 µM), 57.6%; in assay [4] (setting [7]), -7%; in assay [4] (setting [8]) it was 72% (active); in assay [4] (at 50.0 µM), 94.1% (active). Further, the growth inhibition in assay [5] (setting [7]) is 0%; in assay [5] (setting [8]), 98% (active); in assay [5] (at 50.0 µM), 95.3% (active); in assay [6] (setting [7]), -1%; in assay [6] (setting [8]), 98% (active); in assay [6] (at 50.0 µM) it was 96.4% (active).
